EWS-Fli block – blocks EWS/Fli oncoprotein-driven transcription; A673 NR0B1-luciferase reporter, viability-normalised; inhibition, % at 12.6 µM; 350,000 compounds, 0.67% hits; AID 651661;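 active = mean inhibition of at least 50% after viability correction, with every replicate also passing that limit; inconclusive = mean reaches 50% but only one of two replicates passes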;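 also: firefly luciferase signal divided by Alamar Blue viability fluorescence both relative to DMSO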
TWEAK Fn14 block – TWEAK-Fn14 signaling inhibition | AID 1159606 | inhibition, % at 10 µM | 360,000 compounds, 2% hits | TWEAK-stimulated Fn14 reporter cells, luciferase luminescence, 8 h; in the data active = inhibition above about 50%
LGR2 inh – blocks bursicon-induced cAMP signaling via Drosophila LGR2. HEK293 LGR2, CRE-luciferase, bursicon-stimulated, 4 h. inhibition, % at 9.99 µM. 380,000 compounds, 0.35% hits. AID 720647;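 active = drop in luminescence signal, shown as inhibition above about 50% in the replicate tests, limit read from the data, passing the limit was not always enough; inconclusive = probably only some replicates passing the limit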;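 also: agonist challenge used bursicon conditioned medium at about half maximal strength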
PAX8 inh HTS – PAX8 transcriptional activity inhibition; inhibition, % at 12.6 µM; AID 652154; RMG-I TPO-luciferase reporter, SteadyGlo, 24 h; 360,000 compounds, 1.2% hits;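 active = mean replicate inhibition at least 60% with every replicate also reaching 60%; inconclusive = only one of the two criteria is met; inactive = mean below 60% and not all replicates reaching 60%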;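 also: luciferase light reporting Pax8 driven TPO promoter activity; plate controls were median of neutral control wells for no effect and mitoxantrone controls for full effect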
EBV LMP1 NFkB – reduces LMP1-driven NF-kappaB luciferase signal | LMP1-induced NF-kappaB luciferase reporter cells, luminescence | inhibition, % at 12.5 µM | 350,000 compounds, 0.69% hits | AID 504558; in the data active = inhibition above about 41%; inconclusive = no clear call, values can overlap the other calls;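 also: 0% = neutral control wells and 100% = reference inhibitor control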
TROY signal inh – blocks TROY-dependent signaling in reporter cells; inhibition, % at 10 µM; 360,000 compounds, 0.98% hits; Q293 LMP1-TROYcd NF-kB luciferase reporter, 4 h;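 active = compounds whose plate-normalised and pattern-corrected inhibition of the luciferase reporter signal at the single screening dose is 50% or more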
Starred values were filed as active, the others as inactive; ? = inconclusive; . = no result shown. A selection: hits, their analogues and other compounds. The true share with any hit is near 3.1%.

SMILES | EWS-Fli block | TWEAK Fn14 block | LGR2 inh | PAX8 inh HTS | EBV LMP1 NFkB | TROY signal inh
COc1ccc(S(=O)(=O)Nc2ccc3c(c2)C(=O)N([C@@H](C)CO)C[C@@H](C)[C@H](CN(C)S(C)(=O)=O)O3)cc1 | -2 | . | -6 | . | . | .
Cc1cccc(Nc2nc(N)nc(CCl)n2)c1 | 40 | -8 | -9 | 90* | -27 | 0
O=C(CSc1nc2ccccc2o1)Nc1ccc(N2CCOCC2)c(Cl)c1 | . | 48 | . | . | -5 | 52*
C[C@H]1CN([C@@H](C)CO)S(=O)(=O)c2ccc(C#CC3CC3)cc2O[C@@H]1CN(C)C(=O)c1cccc(F)c1 | 2 | . | 3 | -5 | . | .
COc1cc(OC)cc(-n2nnnc2SCC(=O)NCc2ccc3c(c2)OCO3)c1 | 3 | -1 | 0 | . | -3 | -1
Cc1noc(C)c1S(=O)(=O)Nc1cccc2c1O[C@H](CN(C)Cc1ccc(C(=O)O)cc1)[C@H](C)CN([C@@H](C)CO)C2=O | 0 | . | 6 | . | . | .
CCNC(=O)[C@@H]1[C@@H](CO)[C@@H]2Cn3c(ccc(C4=CCCC4)c3=O)[C@@H]2N1C(=O)CC1CC1 | 9 | . | -24 | . | . | .
CC(C)Cn1c(-c2ccc(F)cc2)n[nH]c1=S | . | 65* | . | . | 9 | .
O=C(N/N=C/c1c[nH]c2ccccc12)c1[nH]c2ccc(Br)cc2c1-c1ccccc1 | 48 | 43 | 9 | 94* | 7 | 36
C[C@H](CO)N1C[C@H](C)[C@H](CN(C)CC2CCCCC2)OCCCC[C@H](C)Oc2ccc(NC(=O)Nc3ccc(C(F)(F)F)cc3)cc2C1=O | -12 | . | 30 | 68* | . | .
C[C@@H]1CN([C@@H](C)CO)C(=O)c2cc(NC(=O)NC3CCCCC3)ccc2O[C@@H](C)CCCCO[C@@H]1CN(C)C(=O)Nc1ccccc1 | -1 | . | 14 | 1 | . | .
N#C/C(=C\c1ccc2c(c1)OCCO2)C(=O)NC1CCCCC1 | -85 | -18 | -31 | 100* | 9 | -41
CS(=O)(=O)N(CC(=O)Nc1ccc(F)cc1F)C1CCCCC1 | 9 | -2 | 28 | 2 | 82* | 4
CC(C)CC#Cc1ccc([C@H]2[C@H](CO)N3C(=O)CN(C(=O)Cc4ccccc4)C[C@@H]23)cc1 | -2 | . | 7 | . | . | .
CN(C)CCCN(C(=O)c1cc2cc([N+](=O)[O-])ccc2s1)c1nc2cc3c(cc2s1)OCCO3 | 52* | -334 | -20 | . | -81 | 64*
COc1ccc(CNC(=O)c2c(C)oc3c2C(=O)c2ccccc2C3=O)cc1 | 32 | 99* | 77* | 28 | 13 | 56*
Cc1ccccc1C(=O)N1CCN(c2ccc(NC(=O)CSc3ccc(Cl)cc3)cc2)CC1 | . | 19 | . | . | 58* | 46
COc1ccc2c3c(n(C)c2c1)[C@@H](CO)N(C(=O)Nc1ccc(F)cc1)CC31CCN(C)CC1 | 1 | . | -2 | . | . | .
c1cnc2ccc(C(c3nnnn3C3CCCC3)N3CCN(c4nc5ccccc5s4)CC3)cc2c1 (stereo unspecified) | . | -23 | . | . | 10 | -6
COCC(=O)N1C[C@H](C)[C@@H](OC)CN(C)C(=O)c2cc(NC(=O)c3cc(C)on3)ccc2OC[C@@H]1C | 1 | . | -12 | -11 | . | .
CC(C)(C)NC(=S)Nc1ccc(Nc2ccccc2)cc1 | . | 56* | . | -48 | 3 | -61
Cn1c(CNc2ccccc2)nc2ccccc21 | . | -11 | -82 | . | -43 | -38
Cc1sc2ncnc(N3CCC(C(=O)Nc4ccccc4C(C)(C)C)CC3)c2c1C | -3 | 74* | 33 | -4 | ? | 53*
CNC(=O)/C(=C\c1cccc(Oc2ccccc2)c1)NC(=O)c1ccccc1 | . | -3 | 12 | -25 | 2 | -20
C=CCN(c1ccccc1OC)S(=O)(=O)c1cccc(C(=O)OCC(=O)c2c[nH]c3ccccc23)c1 | . | 85* | -5 | 28 | -2 | 17
SMILES | EWS-Fli block | TWEAK Fn14 block | LGR2 inh | PAX8 inh HTS | EBV LMP1 NFkB | TROY signal inh
COC(=O)c1cc(=O)n(CCc2ccc(OC)c(OC)c2)c(=Nc2ccc(F)c(Cl)c2)s1 | 13 | 60* | 55* | 17 | -30 | 9
CO[C@@H]1CC[C@@H]2CCN(C)C(=O)CC3(CCCCC3)CN(C)C(=O)c3cccc(C#N)c3OC[C@@H]1O2 | 12 | . | -8 | 2 | . | .
CO[C@@H]1CN(C)C(=O)c2cc(NC(=O)NC(C)C)ccc2OC[C@@H](C)N(Cc2cncnc2)C[C@@H]1C | 11 | . | 14 | 4 | . | .
CCOc1ccc(/C=C2\SC(=S)N(CCC(=O)N(CCO)c3ccccc3)C2=O)cc1 | 33 | 22 | 4 | 16 | 7 | -6
C[C@@H]1CCCCO[C@@H](CN(C)Cc2ccc(C(=O)O)cc2)[C@H](C)CN([C@@H](C)CO)C(=O)c2cc(NS(=O)(=O)c3ccc(Cl)cc3)ccc2O1 | -6 | . | -18 | -7 | . | .
O=C(C[C@@H]1C[C@H]2c3cc(NC(=O)Nc4ccc(F)cc4)ccc3O[C@H]2[C@@H](CO)O1)NC1CCCCC1 | 1 | . | -10 | 0 | . | .
COc1ccc(OC)c(/C=C/C(=O)N2C(=O)c3cccc(N)c3C2=O)c1 | 10 | 100* | -6 | 8 | -32 | -7
Cc1ccc(NC(=S)Nc2cccc(S(=O)(=O)Nc3c(C)n(C)n(-c4ccccc4)c3=O)c2)cc1 | -9 | 3 | -56 | -65 | 69* | -22
CC(SCc1ccccc1)C(=O)Nc1ccccc1-c1ccccc1 (stereo unspecified) | 75* | -14 | 3 | 9 | -2 | 13
C[C@H](CO)N1C[C@H](C)[C@H](CN(C)S(=O)(=O)c2ccc(F)cc2)Oc2cc(C3=CCCCC3)ccc2S1(=O)=O | 20 | . | 23 | . | . | .
Nc1nc(Nc2ccccc2)nc(NCc2ccco2)c1[N+](=O)[O-] | . | 15 | 13 | . | -8 | -1
O=C1NN(c2ccccc2)C(=O)/C1=C/c1ccc(-c2ccc(Cl)c(C(=O)O)c2)o1 | 1 | -9 | -5 | 3 | -15 | 4
COc1ccc2[nH]c(C(=O)N/N=C/c3ccc(O)cc3O)cc2c1 | 15 | -23 | 10 | 85* | 40 | 24
COc1cccc(S(=O)(=O)Nc2ccc3c(c2)[C@H]2C[C@H](CC(=O)NCc4ccc(Cl)cc4)O[C@@H](CO)[C@H]2O3)c1 | 3 | . | -1 | 31 | . | .
C[C@H]1CN([C@@H](C)CO)S(=O)(=O)c2ccc(C#Cc3cccc(F)c3)cc2O[C@H]1CN(C)CC1CC1 | -14 | . | 7 | 65* | . | .
CCCN(C)C[C@H]1OCCCC[C@@H](C)Oc2ccc(NS(=O)(=O)c3ccc(C)cc3)cc2C(=O)N([C@H](C)CO)C[C@H]1C | . | . | 14 | 30 | . | .
CC(C)c1cn(CC[C@H]2CC[C@H](NC(=O)c3cccc(F)c3)[C@@H](CO)O2)nn1 | 0 | . | -9 | -1 | . | .
O=C(Nc1ccc(Br)cc1)C1CCN(C(=O)c2ccco2)CC1 | -4 | 55* | -1 | 2 | 0 | -14
C[C@@H]1CN([C@H](C)CO)C(=O)c2cc(NC(=O)Cc3ccccc3)ccc2O[C@@H](C)CCCCO[C@@H]1CN(C)C(=O)NC1CCCCC1 | 6 | . | 1 | . | . | .
O=C1C=C(c2ccc3[nH]ccc3c2)C[C@@H](c2ccc(F)cc2)C1 | -8 | -12 | -33 | -23 | -23 | -39
O=C1N[C@@H](Cc2c[nH]c3ccccc23)COC(=O)[C@H](Cc2ccc(F)cc2)C/C=C\C[C@H]1CC(=O)N(CCO)Cc1ccccc1 | 3 | 38 | 15 | 12 | 43* | 24
O=C(C=Cc1ccccc1)c1c[nH]c2ccccc2c1=O | -24 | 78* | 31 | 86* | -12 | 3
CC(C)CCSc1cc(NCCO)c([N+](=O)[O-])c2nonc12 | 9 | -3 | 2 | 13 | -70 | 3
